According to PubChem BioAssay:
The source made the active and inactive calls.

Key:
[1] = small molecules captured by biotinylated probe aFSTL3 – biochemical, small-molecule microarray, fluorescence 635/667, stem cell growth factor project, primary screen (AID 1064); conditions: higher = more signal;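 further: measures binding of the biotinylated anti-FSTL3 antibody to printed compounds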
[2] = binders from COS7 lysate, DM2A8 probe, primary screen, torsin A project, cell lysate, small-molecule microarray, fluorescence 635/667 (AID 1065); conditions: higher = more signal, COS7 lysate expressing mutant human TOR1A
[3] = small molecules captured by biotinylated probe aFGF2 – biochemical, small-molecule microarray, fluorescence 635/667, stem cell growth factor project, primary screen (AID 1067); conditions: higher = more signal;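 further: measures binding of biotinylated aFGF2 protein to printed compounds on slides; z-score merges feature fluorescence and signal-to-noise across triplicate slides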
[4] = small molecules captured by biotinylated probe aFGF10 – biochemical, small-molecule microarray, fluorescence 635/667, stem cell growth factor project, primary screen (AID 1071); conditions: higher = more signal;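 further: score merges 667 nm spot intensity and signal to noise from triplicate slides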
[5] = molecular target: Neurogenic locus notch homolog protein 2 (Homo sapiens) (UniProt Q04721); experiment: small molecules binding Notch2 protein – biochemical, small-molecule microarray, 635 nm fluorescence, stem cell growth factors, primary screen (AID 1073); conditions: higher = more signal
Chain of Neurogenic locus notch homolog protein 2 (Homo sapiens) (Q04721 whole entry, looked up, canonical isoform): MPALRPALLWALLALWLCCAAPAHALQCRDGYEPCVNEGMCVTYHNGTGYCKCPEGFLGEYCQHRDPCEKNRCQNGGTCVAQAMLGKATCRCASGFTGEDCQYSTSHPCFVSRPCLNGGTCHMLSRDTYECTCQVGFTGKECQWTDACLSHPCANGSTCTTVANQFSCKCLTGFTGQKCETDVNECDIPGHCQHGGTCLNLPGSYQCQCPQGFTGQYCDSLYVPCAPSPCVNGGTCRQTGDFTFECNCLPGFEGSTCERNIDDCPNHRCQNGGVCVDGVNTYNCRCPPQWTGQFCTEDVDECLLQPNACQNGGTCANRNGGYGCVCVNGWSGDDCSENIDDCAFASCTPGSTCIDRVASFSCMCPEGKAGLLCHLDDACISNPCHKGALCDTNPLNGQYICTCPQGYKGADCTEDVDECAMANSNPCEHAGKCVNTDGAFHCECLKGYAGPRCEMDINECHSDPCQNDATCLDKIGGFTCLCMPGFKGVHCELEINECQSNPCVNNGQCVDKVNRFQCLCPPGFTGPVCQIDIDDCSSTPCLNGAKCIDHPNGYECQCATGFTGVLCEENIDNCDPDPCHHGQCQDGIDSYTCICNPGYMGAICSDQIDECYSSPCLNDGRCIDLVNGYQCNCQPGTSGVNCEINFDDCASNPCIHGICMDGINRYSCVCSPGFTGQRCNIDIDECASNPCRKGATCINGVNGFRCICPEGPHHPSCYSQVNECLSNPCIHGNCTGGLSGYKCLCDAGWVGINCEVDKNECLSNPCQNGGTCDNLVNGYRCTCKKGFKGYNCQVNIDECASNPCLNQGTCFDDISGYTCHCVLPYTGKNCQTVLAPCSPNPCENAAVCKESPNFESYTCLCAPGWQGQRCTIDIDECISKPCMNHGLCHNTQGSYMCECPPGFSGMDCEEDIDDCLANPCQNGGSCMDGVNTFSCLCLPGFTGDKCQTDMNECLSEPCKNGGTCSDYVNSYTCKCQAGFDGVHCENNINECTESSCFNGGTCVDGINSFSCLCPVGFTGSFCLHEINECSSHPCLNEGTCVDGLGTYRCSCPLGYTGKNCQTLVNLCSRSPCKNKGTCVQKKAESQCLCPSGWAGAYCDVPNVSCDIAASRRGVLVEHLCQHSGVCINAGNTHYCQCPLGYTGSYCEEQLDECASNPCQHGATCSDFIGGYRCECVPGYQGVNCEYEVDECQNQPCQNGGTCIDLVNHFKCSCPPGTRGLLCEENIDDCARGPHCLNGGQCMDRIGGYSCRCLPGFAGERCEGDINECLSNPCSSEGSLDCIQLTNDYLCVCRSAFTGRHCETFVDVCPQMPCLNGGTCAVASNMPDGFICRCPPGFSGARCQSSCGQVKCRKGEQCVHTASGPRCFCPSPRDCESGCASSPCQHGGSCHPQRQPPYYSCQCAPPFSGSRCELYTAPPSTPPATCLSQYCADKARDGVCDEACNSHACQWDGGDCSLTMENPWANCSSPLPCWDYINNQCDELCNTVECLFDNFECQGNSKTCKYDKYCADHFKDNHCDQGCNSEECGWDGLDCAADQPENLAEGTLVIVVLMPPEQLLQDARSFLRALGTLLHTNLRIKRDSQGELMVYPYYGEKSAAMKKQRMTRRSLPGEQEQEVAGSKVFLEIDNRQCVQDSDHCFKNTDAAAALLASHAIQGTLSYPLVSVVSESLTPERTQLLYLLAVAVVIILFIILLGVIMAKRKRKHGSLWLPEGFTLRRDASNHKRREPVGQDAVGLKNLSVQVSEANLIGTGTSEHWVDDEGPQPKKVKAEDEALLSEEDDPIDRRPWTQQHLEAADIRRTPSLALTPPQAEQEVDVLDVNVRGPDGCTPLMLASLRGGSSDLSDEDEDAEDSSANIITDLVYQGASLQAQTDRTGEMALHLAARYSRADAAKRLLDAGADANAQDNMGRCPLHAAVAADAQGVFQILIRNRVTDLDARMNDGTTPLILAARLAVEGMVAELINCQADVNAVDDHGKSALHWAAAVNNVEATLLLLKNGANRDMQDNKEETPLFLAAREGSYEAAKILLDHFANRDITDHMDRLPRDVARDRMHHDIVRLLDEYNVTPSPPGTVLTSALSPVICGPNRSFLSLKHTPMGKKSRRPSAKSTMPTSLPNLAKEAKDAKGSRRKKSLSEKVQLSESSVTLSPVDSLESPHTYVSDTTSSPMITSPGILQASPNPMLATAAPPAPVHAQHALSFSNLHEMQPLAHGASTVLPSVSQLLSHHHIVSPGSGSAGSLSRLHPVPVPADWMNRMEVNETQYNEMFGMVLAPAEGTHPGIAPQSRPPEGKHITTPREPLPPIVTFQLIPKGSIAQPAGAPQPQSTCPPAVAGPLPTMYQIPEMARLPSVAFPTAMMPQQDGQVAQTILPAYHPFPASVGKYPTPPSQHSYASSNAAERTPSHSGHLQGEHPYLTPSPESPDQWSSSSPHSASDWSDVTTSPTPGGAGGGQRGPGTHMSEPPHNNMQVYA

[6] = molecular target: Pro-neuregulin-1, membrane-bound isoform (Homo sapiens) (UniProt Q02297); experiment: small molecules binding neuregulin-1 protein – biochemical, small-molecule microarray, fluorescence 635/667, psychiatric disease protein project, primary screen (AID 1075); conditions: NRG1 binding, 635 nm fluorescence, higher = more signal;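 further: score combines 667 nm spot fluorescence with signal to noise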
Chain of Pro-neuregulin-1, membrane-bound isoform (Homo sapiens) (Q02297 whole entry, looked up, the tested form may be a part, canonical isoform): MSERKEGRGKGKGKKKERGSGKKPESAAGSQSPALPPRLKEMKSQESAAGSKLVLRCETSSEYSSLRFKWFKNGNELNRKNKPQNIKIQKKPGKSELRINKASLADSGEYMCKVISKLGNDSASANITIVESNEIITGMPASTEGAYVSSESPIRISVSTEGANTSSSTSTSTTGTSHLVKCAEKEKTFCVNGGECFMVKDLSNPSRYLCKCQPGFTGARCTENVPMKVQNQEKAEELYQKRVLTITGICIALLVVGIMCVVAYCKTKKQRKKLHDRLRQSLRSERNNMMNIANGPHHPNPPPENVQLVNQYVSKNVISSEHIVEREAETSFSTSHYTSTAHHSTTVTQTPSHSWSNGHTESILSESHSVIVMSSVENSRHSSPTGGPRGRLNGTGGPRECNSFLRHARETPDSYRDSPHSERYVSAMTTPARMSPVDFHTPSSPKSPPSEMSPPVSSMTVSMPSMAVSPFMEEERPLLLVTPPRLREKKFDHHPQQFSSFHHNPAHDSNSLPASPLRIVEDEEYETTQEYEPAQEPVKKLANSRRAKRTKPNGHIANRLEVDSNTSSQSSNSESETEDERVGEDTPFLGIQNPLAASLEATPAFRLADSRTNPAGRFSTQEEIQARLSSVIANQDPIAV

[7] = tested on: Neuregulin-1 EGF-like domain; experiment: small molecules binding NRG1 EGF domain – biochemical, small-molecule microarray, 635 nm fluorescence, primary screen (AID 1081); conditions: higher = more signal;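 further: binding of the protein to compounds printed on small-molecule microarray slides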
[8] = FRG1 expression reporter modulators in myotubes – cell-based, C2C12 myotubes, firefly/Renilla luciferase, luminescence, FRG1 inhibition for FSHD, primary screen (AID 1084); conditions: FRG1 promoter luciferase, higher = more signal, called active from +8 up or from −8 down
[9] = small molecules captured by biotinylated probe aFST – biochemical, small-molecule microarray, fluorescence 635/667, stem cell growth factor project, primary screen (AID 1086); conditions: higher = more signal;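 further: score merges 667 nm fluorescence with signal-to-noise of each printed compound spot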
[10] = binders of probe aHhip on microarray, primary screen, stem cell growth factor project, biochemical, small-molecule microarray, fluorescence 635/667 (AID 1087); conditions: higher = more signal;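 further: score merges spot fluorescence at 667nm with spot signal to noise ratio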

SMILES | composite z-score [1] | composite z-score [2] | composite z-score [3] | composite z-score [4] | composite z-score [5] | composite z-score [6] | composite z-score [7] | z-score [8] | composite z-score [9] | composite z-score [10]
COC(=O)c1c2oc(c1C(=O)OC)C(=O)NC1(CCCCC1)c1cn(nn1)C[C@H](Cc1ccccc1)NC(=O)N[C@H](CO)CC2 | -0.414 | -0.0111 | -0.13 | 0.117 | 0.531 | 1.49 | 1.11 | -0.553 (inactive) | -0.224 | 0.0373
OB1C=CCC(CCc2ccccc2)O1 (stereo not given) | 0.0393 | -0.334 | -0.0883 | -0.254 | -0.809 | -0.995 | -0.989 | -0.209 (inactive) | -0.393 | -0.132
C=C(C(=O)CC[C@H](OC(C)=O)c1ccccc1OCCO)C(C)C | -0.214 | -1.03 | -0.0985 | 0.317 | -0.926 | -0.49 | -0.862 | -4.37 (inactive) | -0.327 | 0.0854
NC(=O)NCC#Cc1ccc2c(c1)[C@]1(C(=O)N2)[C@H](C(=O)O)[C@H]2C(=O)O[C@H](c3ccccc3)[C@H](c3ccccc3)N2[C@@H]1c1ccc(O)cc1 | 2.62 | -0.0893 | -0.0098 | -0.135 | 0.053 | 0.441 | -0.293 | 1.5 (inactive) | 1.83 | 0.182
O=C(O)[C@H](Cc1ccccc1)n1cc(-c2ccccc2)nn1 | -0.37 | -0.104 | -0.0583 | 0.399 | 0.533 | 0.0865 | 0.871 | 1.33 (inactive) | 0.328 | -0.181
CCOC(=O)C1=C[C@@H](C(C)C)N(S(=O)(=O)c2ccc(C)cc2)[C@H]1c1ccccc1F | -0.487 | 0.267 | -0.0924 | 0.817 | 1.65 | 1.23 | 1.1 | -1.83 (inactive) | 0.904 | -0.305
O=C1C2C=CC(C(O)C=Cc3ccc([N+](=O)[O-])cc3)N(n3cnnc3)C2C(=O)N1Cc1ccccc1 (stereo not given) | 0.246 | 1.31 | 0.0575 | 0.375 | 1.27 | 1.77 | 1.19 | 0.422 (inactive) | 1.09 | -0.226
COc1cc2c(cc1OC)CN(C(=O)[C@H]1[C@@H]3C(=O)O[C@@H](c4ccccc4)[C@@H](c4ccccc4)N3[C@@H](c3ccccc3OCCO)[C@]13C(=O)Nc1ccc(C#CCCO)cc13)CC2 | -0.39 | 0.282 | 0.0094 | 0.339 | 0.775 | 1.27 | 1.07 | -2.07 (inactive) | 0.369 | -0.0994
[N-]=[N+]=Nc1ccccc1[C@H]1OC(c2ccc(OCCCO)cc2)=N[C@@]1(CCS(=O)(=O)c1ccccc1)C(=O)NCc1ccccc1 | -0.196 | 0.144 | 0.0843 | 0.935 | 1.66 | 1.44 | 1.34 | 5.01 (inactive) | 1.58 | 0.258
NCCCCCNC(=O)[C@H]1C[C@H]2C(=O)N3CCC[C@H]3C(=O)N2[C@H]1c1ccc(O)cc1 | 1.39 | 1.06 | 0.197 | 0.457 | 0.698 | 1.62 | 1.23 | 0.0225 (inactive) | 1.52 | 0.399
O=C1O[C@@H](c2ccccc2)[C@@H](c2ccccc2)N2[C@@H](c3ccccc3OCCO)[C@]3(C(=O)Nc4ccccc43)[C@@H](C(=O)O)[C@H]12 | -0.229 | -0.0324 | 0.0301 | 0.551 | 0.522 | 1.57 | 1.12 | -1.84 (inactive) | -0.0073 | 0.0524
C=CCNC(=O)[C@H]1[C@@H]2C(=O)O[C@@H](c3ccccc3)[C@@H](c3ccccc3)N2[C@@H](c2ccc(OCCO)cc2)[C@]12C(=O)Nc1ccc(C#CCC(C(=O)OC)C(=O)OC)cc12 | -0.378 | 0.632 | 0.0501 | 0.441 | 1.17 | 1.17 | 1.18 | 0.0693 (inactive) | 0.452 | 0.0373
O=C1C2C=CC(C(O)c3ccc4c(c3)OCO4)N(Nc3ccc([N+](=O)[O-])cc3)C2C(=O)N1c1ccccc1 (stereo not given) | -0.407 | 0.566 | 0.0019 | 0.791 | 1.05 | 0.626 | 0.65 | -0.383 (inactive) | 0.314 | -0.134
CCCCCCc1nc(-c2ccc(-c3ccc(Cl)c(Cl)c3)o2)c(C)c2c1[Si](C(C)C)(C(C)C)OC2 | -0.495 | -0.866 | -0.144 | -0.475 | -0.363 | 0.0643 | -0.416 | 0.333 (inactive) | -0.0878 | 0.0505
COC(=O)[C@]1(Cc2ccccc2)N=C(c2ccc(OCCCO)cc2)O[C@@H]1c1ccccc1N=[N+]=[N-] | -0.186 | 0.179 | -0.0268 | -0.13 | 0.473 | 0.314 | 0.764 | 4.51 (inactive) | 0.551 | 0.0373
[N-]=[N+]=Nc1ccccc1C[C@@]1(C(=O)N2CCCCC2)N=C(c2ccc(OCCCO)cc2)O[C@@H]1c1ccccc1 | 0.155 | 1.1 | 0.0137 | 0.763 | 1.47 | 1.74 | 1.11 | -4.6 (inactive) | 0.884 | 0.0873

SMILES | composite z-score [1] | composite z-score [2] | composite z-score [3] | composite z-score [4] | composite z-score [5] | composite z-score [6] | composite z-score [7] | z-score [8] | composite z-score [9] | composite z-score [10]
O=C1N(CCS(=O)(=O)c2ccccc2)c2ccccc2[C@@H]2OC(c3ccc(OCCCO)cc3)=N[C@]12Cc1ccccc1 | -0.0695 | 0.437 | -0.165 | 0.307 | 0.849 | 1.38 | 1.29 | -4.02 (inactive) | 0.57 | -0.156
C=CC[C@@]1(C(=O)N2CCCCC2)N=C(c2ccc(OCCCO)cc2)O[C@@H]1c1ccccc1CN=[N+]=[N-] | 0.134 | 0.432 | 0.084 | 0.378 | 1.6 | 1.8 | 1.32 | -1.43 (inactive) | 0.938 | -0.219
C=CCN(Cc1ccccc1)C(=O)C(c1cccs1)N(C(=O)/C=C\C(=O)O)c1ccc(CCOCCO)cc1 (stereo not given) | 0.146 | -0.182 | -0.176 | -0.865 | -1.84 | 0.718 | 0.0305 | 0.988 (inactive) | -1.35 | -0.134
CN1C(=O)C2C=CC(C(O)C=Cc3ccc([N+](=O)[O-])cc3)N(Nc3ccccc3)C2C1=O (stereo not given) | -0.283 | 0.617 | 0.0411 | 0.497 | 1.25 | 1.59 | 1.35 | 2.12 (inactive) | 0.998 | -0.132
COc1ccc([Si](C)(C)[C@H]2[C@H](CC(=O)N3CCC[C@H]3CO)O[C@@]3(C(=O)N(Cc4cccc(N5CCOC5=O)c4)c4ccccc43)[C@@H]2C)cc1 | -0.308 | 0.358 | -0.042 | 0.141 | 0.143 | 0.662 | 0.876 | -3.92 (inactive) | 0.548 | -0.169
C=C(/C(=C/C[C@H](OC(C)=O)c1ccc(OCCO)cc1)c1cc(C(=O)OC)ccc1OC)C(C)C | -0.183 | 0.585 | -0.145 | 0.41 | 0.219 | 1.17 | 0.376 | -0.863 (inactive) | 0.388 | -0.175
C#CCN1[C@H](/C=C/C2CC2)[C@H](Cc2ccccc2)OC(=O)[C@@H]1Cc1ccccc1 | -0.413 | 0.241 | -0.144 | -0.0377 | -0.343 | 0.153 | 0.524 | -4.01 (inactive) | -0.0168 | 0.0373
CCCNC(=O)[C@@]1(Sc2ccc(C)cc2)CC(=O)N(Cc2ccccc2C(F)(F)F)[C@@H]1c1ccc(CO)cc1I | -0.0981 | 2.46 | -0.0583 | -0.0686 | 0.267 | 1.22 | 1.07 | -0.267 (inactive) | 0.574 | -0.0346
CO[C@H]1O[C@H](CO)[C@@H](OC(=O)Nc2cccc(F)c2)[C@H](OC(=O)Nc2ccccc2)[C@H]1OC(=O)Nc1ccccc1 | -0.246 | 1.35 | 0.0664 | 0.466 | 1.07 | 0.981 | 1.36 | 0.746 (inactive) | 0.724 | -0.191
[N-]=[N+]=Nc1ccccc1[C@H]1OC(c2ccc(OCCCO)cc2)=N[C@@]1(Cc1ccccc1)C(=O)N1CCOCC1 | 0.875 | 0.992 | 0.184 | 0.698 | 1.57 | 1.84 | 1.22 | -1.6 (inactive) | 1.52 | 0.0873
COC(=O)C[C@H]1O[C@@H](CCc2ccccc2)[C@@H](C)[C@@H]1[Si](C)(C)c1ccc(OC)cc1 | -0.136 | -0.724 | -0.17 | -0.318 | -0.514 | -0.553 | -0.743 | -0.149 (inactive) | -0.165 | -0.137
CCOC(=O)C1=CC[C@@H](c2ccc(C(F)(F)F)cc2)N(S(=O)(=O)c2ccc(C)cc2)[C@H]1c1ccccc1 | 0.371 | 1.4 | 0.0917 | 0.599 | 1.38 | 1.3 | 1.25 | -0.364 (inactive) | 1.04 | -0.0296
C[N+](C)(C)CCCC[C@@H]1NC(=O)[C@@H]2C[C@H](C(=O)NCCCCCN)[C@H](c3ccc(O)cc3)N2C1=O | 0.419 | 0.896 | 0.0522 | 0.628 | 1 | 1.54 | 0.636 | -1.76 (inactive) | 1.19 | 0.266
O=C1OCCC=C[C@H]2OC34C=CCN(Cn5nnc6ccccc65)C(=O)[C@H]3N(CCO)C(=O)[C@@H]4C12 (stereo not given in full) | -0.254 | -0.4 | -0.219 | -0.308 | -1.06 | 0.0802 | 1.13 | 0.684 (inactive) | -0.8 | -0.226
[N-]=[N+]=NCc1ccccc1C[C@@]1(C(=O)NCC(O)CO)N=C(c2ccc(OCCCO)cc2)O[C@@H]1c1ccccc1 (stereo not given in full) | 1.03 | 0.0102 | -0.0459 | 0.206 | 0.111 | 0.768 | 0.952 | -1.26 (inactive) | -0.12 | -0.132
